According to the supplement of paper PMC11732987, “Enantioselective OTUD7B fragment discovery through chemoproteomics screening and high-throughput optimisation” (Communications Chemistry, 2025):

Columns and labels:
Assay in all cases: log2 ratio of Biotin-Ahx-Ub-VS probe labelling (fragment/DMSO); higher = less target engagement (more negative = stronger competition), active = hit call of the paper (q ≤ 0.05, log2 ratio ≤ -1)
Conditions in all cases: compound concentration: 200 uM; treatment time: 3 h
USP34 = USP34 (UniProt Q70CQ2)
Summary of the method: (§1)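 Labelled DUBs from HEK293T lysate were NeutrAvidin-enriched, digested with LysC and trypsin, and run by diaPASEF LC-MS/MS. Before that, each 495 µg sample in Tris/CHAPS/IGEPAL buffer with protease inhibitors was treated in triplicate with fragment at 200 µM or vehicle for 3 h, then with Biotin-Ahx-Ub-VS at 0.5 µM final for 1 h. Values are average log2 ratios of fragment over vehicle by unpaired t-test, based on global-median-normalised Spectronaut label-free quantities from proteins with ≥2 unique peptides.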

USP36 = biological target: T1, USP36 (UniProt Q9P275)
T1 sequence (whole entry): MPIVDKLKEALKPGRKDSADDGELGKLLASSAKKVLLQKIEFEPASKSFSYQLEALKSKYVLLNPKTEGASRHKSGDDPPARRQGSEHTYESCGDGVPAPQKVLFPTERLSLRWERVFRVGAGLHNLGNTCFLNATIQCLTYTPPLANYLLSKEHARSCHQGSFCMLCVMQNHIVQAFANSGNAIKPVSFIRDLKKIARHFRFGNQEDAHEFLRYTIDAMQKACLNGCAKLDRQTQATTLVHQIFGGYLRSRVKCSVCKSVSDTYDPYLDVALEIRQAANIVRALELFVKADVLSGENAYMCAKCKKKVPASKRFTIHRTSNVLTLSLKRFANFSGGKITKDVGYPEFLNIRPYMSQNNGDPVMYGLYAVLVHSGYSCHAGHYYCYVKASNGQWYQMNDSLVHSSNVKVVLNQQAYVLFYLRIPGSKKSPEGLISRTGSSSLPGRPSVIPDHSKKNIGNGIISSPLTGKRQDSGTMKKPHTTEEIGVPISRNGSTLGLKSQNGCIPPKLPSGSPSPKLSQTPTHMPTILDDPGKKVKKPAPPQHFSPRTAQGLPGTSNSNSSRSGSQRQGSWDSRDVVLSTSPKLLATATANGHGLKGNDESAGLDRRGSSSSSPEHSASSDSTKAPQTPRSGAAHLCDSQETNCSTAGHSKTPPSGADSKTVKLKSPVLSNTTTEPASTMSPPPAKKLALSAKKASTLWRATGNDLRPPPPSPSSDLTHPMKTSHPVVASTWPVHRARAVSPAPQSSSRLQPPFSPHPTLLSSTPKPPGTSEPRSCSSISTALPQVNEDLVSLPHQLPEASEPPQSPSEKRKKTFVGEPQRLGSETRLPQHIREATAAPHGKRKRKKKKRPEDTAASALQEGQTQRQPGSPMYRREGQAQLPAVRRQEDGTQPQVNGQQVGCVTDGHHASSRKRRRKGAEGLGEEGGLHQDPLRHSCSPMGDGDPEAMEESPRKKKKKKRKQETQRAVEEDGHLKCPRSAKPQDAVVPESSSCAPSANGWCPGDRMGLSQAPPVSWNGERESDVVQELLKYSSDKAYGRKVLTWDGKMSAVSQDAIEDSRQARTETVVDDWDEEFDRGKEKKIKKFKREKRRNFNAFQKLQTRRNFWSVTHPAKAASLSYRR
Summary of the method: as §1

USP38 = biological target: T2, USP38 (UniProt Q8NB14)
T2 sequence (whole entry): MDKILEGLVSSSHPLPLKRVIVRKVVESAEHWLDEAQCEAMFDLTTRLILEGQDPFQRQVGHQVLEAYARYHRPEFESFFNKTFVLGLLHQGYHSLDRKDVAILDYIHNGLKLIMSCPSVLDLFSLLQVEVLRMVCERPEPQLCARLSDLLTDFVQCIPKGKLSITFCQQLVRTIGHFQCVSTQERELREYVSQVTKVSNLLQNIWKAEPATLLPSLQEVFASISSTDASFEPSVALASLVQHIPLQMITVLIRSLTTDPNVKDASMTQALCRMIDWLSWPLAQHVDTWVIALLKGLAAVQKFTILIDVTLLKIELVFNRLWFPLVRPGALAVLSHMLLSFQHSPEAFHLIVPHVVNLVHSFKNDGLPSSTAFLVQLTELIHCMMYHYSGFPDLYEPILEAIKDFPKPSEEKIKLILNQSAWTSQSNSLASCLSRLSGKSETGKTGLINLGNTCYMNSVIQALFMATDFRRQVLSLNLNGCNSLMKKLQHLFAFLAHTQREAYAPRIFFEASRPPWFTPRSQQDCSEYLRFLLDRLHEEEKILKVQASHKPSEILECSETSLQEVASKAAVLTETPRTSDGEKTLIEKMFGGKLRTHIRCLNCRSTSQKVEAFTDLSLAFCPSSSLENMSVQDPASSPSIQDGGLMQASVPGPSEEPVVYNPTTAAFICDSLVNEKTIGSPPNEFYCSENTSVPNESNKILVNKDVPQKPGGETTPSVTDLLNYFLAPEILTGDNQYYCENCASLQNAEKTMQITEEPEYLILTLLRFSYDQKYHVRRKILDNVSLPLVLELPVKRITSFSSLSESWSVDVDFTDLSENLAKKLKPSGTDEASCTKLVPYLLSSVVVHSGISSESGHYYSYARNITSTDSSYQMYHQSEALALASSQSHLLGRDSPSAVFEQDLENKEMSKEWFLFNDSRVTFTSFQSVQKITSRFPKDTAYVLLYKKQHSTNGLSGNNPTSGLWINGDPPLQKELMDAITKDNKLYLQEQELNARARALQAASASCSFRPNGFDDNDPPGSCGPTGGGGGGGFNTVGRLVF
Summary of the method: as §1

USP39 = biological target: T3, USP39 (UniProt Q53GS9)
T3 sequence (whole entry): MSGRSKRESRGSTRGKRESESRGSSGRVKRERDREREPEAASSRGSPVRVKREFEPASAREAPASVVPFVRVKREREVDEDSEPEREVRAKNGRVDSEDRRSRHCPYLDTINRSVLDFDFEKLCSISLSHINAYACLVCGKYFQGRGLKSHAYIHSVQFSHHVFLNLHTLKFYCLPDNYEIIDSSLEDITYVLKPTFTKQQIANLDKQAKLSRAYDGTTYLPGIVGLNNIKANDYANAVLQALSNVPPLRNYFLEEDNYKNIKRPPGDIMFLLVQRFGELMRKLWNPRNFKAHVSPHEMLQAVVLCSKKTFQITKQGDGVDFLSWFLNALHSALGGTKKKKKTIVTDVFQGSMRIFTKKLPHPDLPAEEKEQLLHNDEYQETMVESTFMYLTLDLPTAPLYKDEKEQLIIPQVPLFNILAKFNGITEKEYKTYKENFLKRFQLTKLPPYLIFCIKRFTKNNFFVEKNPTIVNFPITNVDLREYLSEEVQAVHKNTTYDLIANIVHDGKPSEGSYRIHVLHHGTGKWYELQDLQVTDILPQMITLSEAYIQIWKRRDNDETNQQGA
Summary of the method: as §1

USP4 = biological target: T4, USP4 (UniProt Q13107)
T4 sequence (whole entry): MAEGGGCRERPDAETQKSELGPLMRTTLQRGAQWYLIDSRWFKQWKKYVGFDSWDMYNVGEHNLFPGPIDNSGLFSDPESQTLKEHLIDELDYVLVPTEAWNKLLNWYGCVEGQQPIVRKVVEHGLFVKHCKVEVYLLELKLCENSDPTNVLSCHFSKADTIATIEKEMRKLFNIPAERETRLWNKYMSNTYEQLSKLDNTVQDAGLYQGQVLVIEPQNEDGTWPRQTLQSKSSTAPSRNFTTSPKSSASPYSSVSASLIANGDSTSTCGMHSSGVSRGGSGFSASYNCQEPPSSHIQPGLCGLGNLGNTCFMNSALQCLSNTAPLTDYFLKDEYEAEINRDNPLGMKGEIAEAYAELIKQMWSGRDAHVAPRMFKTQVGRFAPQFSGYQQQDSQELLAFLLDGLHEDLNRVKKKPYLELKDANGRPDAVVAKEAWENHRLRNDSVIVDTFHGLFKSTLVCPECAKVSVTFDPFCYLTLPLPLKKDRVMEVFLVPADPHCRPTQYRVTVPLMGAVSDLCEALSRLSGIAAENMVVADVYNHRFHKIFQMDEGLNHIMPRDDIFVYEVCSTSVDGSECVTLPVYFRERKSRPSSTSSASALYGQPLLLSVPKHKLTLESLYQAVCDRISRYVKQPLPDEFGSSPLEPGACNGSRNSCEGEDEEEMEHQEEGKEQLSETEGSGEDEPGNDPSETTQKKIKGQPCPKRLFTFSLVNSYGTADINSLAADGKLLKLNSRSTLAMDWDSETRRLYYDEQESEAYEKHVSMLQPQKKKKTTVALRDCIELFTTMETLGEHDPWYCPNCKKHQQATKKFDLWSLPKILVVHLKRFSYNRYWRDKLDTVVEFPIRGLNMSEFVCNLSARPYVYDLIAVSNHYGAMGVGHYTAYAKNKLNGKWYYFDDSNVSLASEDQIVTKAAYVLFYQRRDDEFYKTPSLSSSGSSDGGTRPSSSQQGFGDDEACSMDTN
Summary of the method: as §1

Measured: log2 ratio of Biotin-Ahx-Ub-VS probe labelling

Chain of USP34 (Q70CQ2 whole entry, the tested form may be a part): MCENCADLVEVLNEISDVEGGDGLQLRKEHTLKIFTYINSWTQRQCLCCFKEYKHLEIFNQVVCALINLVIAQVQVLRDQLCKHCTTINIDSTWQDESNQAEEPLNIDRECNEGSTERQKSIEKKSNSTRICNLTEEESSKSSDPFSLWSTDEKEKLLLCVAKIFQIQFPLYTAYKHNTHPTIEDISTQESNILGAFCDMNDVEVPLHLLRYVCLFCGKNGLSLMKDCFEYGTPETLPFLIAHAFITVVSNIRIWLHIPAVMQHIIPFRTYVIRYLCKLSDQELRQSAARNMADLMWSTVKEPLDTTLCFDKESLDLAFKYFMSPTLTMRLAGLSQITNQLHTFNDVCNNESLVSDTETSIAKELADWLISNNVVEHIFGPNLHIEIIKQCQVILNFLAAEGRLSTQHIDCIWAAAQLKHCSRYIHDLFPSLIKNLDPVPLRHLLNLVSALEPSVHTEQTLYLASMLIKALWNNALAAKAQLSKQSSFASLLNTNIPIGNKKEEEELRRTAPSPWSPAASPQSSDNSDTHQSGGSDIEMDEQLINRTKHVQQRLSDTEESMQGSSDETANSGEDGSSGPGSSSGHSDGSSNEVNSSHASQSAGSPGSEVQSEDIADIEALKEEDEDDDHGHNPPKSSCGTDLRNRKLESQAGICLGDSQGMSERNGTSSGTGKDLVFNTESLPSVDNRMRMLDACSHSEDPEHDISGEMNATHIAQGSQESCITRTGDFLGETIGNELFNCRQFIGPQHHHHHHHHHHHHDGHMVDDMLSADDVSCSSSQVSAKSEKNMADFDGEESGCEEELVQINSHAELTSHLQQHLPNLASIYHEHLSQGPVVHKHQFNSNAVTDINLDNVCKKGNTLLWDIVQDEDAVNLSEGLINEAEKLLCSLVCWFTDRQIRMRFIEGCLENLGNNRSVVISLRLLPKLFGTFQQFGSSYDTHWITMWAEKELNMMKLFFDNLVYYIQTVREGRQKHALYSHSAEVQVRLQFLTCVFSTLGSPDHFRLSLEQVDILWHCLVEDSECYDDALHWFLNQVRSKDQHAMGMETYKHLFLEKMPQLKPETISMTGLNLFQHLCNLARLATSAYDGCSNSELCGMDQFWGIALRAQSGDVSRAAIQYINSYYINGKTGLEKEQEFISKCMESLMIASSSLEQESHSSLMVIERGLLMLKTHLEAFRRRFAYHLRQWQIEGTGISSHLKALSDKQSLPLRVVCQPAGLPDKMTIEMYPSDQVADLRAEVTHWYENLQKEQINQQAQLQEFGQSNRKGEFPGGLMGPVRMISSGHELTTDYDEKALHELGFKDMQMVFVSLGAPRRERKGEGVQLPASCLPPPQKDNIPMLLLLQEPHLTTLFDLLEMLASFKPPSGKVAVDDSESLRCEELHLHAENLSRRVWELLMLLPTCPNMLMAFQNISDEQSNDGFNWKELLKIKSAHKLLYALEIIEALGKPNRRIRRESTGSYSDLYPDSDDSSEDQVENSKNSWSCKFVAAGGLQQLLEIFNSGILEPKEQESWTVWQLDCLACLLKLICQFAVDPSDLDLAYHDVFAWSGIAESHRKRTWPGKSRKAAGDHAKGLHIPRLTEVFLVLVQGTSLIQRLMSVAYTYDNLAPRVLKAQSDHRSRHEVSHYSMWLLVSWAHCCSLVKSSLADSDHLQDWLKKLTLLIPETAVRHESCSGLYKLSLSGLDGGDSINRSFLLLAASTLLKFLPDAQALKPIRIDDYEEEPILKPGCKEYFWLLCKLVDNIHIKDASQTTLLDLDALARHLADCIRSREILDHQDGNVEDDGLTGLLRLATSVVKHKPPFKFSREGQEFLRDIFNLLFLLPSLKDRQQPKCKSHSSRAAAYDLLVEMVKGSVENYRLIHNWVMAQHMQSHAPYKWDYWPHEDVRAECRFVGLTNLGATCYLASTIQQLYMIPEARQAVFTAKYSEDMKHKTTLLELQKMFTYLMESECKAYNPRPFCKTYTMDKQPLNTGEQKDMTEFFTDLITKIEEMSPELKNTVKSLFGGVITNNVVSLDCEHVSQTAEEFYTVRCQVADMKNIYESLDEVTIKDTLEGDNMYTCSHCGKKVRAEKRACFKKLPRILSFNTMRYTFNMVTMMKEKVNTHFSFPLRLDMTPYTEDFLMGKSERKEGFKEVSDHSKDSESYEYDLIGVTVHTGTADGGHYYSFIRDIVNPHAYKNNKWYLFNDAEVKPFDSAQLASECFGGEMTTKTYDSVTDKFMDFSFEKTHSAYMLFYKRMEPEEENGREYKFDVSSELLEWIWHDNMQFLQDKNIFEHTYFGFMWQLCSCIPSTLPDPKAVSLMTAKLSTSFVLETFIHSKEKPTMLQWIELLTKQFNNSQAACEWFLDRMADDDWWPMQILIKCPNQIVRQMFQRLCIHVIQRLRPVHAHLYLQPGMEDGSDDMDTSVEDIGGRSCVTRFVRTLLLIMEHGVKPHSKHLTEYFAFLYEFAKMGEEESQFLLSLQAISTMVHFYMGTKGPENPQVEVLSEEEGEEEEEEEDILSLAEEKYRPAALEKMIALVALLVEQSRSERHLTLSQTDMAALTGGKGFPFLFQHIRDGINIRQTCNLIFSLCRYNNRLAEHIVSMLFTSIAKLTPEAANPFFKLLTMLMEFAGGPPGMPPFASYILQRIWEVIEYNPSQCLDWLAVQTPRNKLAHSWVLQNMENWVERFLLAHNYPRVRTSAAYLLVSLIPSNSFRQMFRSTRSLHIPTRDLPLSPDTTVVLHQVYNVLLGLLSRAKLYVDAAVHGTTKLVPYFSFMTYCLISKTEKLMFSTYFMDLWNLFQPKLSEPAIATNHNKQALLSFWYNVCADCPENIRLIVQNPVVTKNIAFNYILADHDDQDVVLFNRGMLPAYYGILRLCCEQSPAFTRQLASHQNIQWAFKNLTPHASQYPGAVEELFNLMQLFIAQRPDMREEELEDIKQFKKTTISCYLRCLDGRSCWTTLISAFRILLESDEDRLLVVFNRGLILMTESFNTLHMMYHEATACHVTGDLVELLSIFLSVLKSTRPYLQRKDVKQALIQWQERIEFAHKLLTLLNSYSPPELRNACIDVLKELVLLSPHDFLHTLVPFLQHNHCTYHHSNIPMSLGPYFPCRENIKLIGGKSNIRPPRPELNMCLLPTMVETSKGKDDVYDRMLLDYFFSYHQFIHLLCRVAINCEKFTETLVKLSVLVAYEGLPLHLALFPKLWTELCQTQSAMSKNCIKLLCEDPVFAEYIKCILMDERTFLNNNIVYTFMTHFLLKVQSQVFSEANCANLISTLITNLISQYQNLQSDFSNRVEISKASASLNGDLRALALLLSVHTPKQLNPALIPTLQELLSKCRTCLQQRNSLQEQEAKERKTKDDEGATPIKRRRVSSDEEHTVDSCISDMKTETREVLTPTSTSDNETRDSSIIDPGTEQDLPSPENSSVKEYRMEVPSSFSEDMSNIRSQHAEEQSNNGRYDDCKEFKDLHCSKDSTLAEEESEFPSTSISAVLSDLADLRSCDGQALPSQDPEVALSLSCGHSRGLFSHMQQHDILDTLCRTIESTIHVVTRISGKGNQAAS

N#Cc1cnn(-c2ccccc2)c1NC(=O)CCl
inactive: USP34 0.0145 | USP36 -0.28 | USP38 -0.229 | USP39 -0.0134 | USP4 -0.24
